Compound activity: PubChem, several laboratories
sEH act – activators of human soluble epoxide hydrolase; activation, % at 2 µM; P34913; purified human sEH enzymatic activity, activator screen; actives 0.04% (n = 91,000); AID 717; in the data active = activation above about 37%
Target sequence (P34913 whole entry, looked up): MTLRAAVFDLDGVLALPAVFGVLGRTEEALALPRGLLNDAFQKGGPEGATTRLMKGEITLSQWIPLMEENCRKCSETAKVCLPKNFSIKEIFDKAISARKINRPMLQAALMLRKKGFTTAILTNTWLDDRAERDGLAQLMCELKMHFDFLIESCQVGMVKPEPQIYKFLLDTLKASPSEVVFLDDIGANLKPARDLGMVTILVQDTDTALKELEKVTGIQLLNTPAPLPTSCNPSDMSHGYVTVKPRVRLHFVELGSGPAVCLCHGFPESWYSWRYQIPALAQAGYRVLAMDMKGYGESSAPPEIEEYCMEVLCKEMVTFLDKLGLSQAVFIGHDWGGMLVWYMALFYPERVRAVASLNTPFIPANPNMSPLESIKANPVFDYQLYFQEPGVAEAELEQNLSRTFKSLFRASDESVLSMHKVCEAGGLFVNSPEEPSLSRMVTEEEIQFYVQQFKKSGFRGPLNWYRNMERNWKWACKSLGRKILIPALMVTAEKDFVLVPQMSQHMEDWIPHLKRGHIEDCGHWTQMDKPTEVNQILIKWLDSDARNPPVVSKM
CYP2C9 inhib – human CYP2C9 inhibition; CYP2C9 Supersomes, luciferin-H conversion, luminescence; inhibition, % at 5 µM; actives 20% (n = 96,000); AID 777;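 active = blocking of liver enzyme CYP2C9 beyond about 50% at 5 µM, limit read from the data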
CYP2C19 act – cytochrome P450 2C19 (human) activation | P33261 | recombinant CYP2C19, luciferin-H EGE luminescence; hits give high values; 0 = fully inhibited enzyme, 1 = untreated enzyme | activation factor at 5 µM | 96,000 tested, under 10 active | AID 1025;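 active = activation factor of at least 2 at 5 µM in the primary screen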
sEH inhibitor – blocks human soluble epoxide hydrolase activity; P34913; recombinant human sEH enzymatic activity assay; inhibition, % at 2 µM; actives 0.34% (n = 91,000); AID 707; in the data active = inhibition above about 80%
CYP2C9 act – CYP2C9 (human) activation | recombinant CYP2C9, luciferin-H conversion, luminescence; hits give high values; factor 1 = untreated enzyme, 0 = blocked | actives 1.4% (n = 96,000) | activation factor at 5 µM;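 active = activation factor of 2 or more for CYP2C9 at a 5 µM dose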
CYP2C19 inhib – human CYP2C19 inhibition. P33261. CYP2C19 Supersomes, luciferin-H EGE luminescence, 30 min. inhibition, % at 5 µM. actives 21% (n = 96,000). AID 778;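 active = CYP2C19 inhibition above a set limit at 5 µM in the primary screen, cut at about 50% in these data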
Numbers stand for hits; . = inactive; / = not tested or not shown. This is a sample that favours compounds with a hit; in the whole collection about 27% have one here.

SMILES	sEH act	CYP2C9 inhib	CYP2C19 act	sEH inhibitor	CYP2C9 act	CYP2C19 inhib
CCSC1=C(C#N)C2(CCCCC2)C(C#N)=C(N)N1	.	84	.	.	.	59
O=C(O)CCc1ccc(-c2ccc(Br)cc2)n1Cc1ccco1	.	.	.	.	.	.
CCOC(=O)c1[nH]c2ccc(Br)cc2c1NC(=O)CCN1CCC(C(=O)OCC)CC1	.	.	.	.	.	76
C=C(C)CSc1nnc(-c2ccccc2)n1N	.	.	.	.	.	.
Cc1ccc(S(=O)(=O)N2CCCC2C(=O)N2CCCCCC2)cc1 (stereo not given)	.	.	.	.	2.7	.
O=C(NCC1CCCO1)c1ccc(CS(=O)(=O)c2c(Cl)cccc2Cl)o1 (stereo not given)	.	.	.	.	.	54
COC(=O)c1c(CSc2ccc(Cl)cc2)noc1C(=O)NCc1ccco1	.	.	.	.	.	.
O=C(Nc1nc2c(s1)CCc1ccccc1-2)c1cccs1	.	.	.	.	.	.
CC1=CCC2C(=O)N(c3ccc(C(=O)N4CCCCCC4)cc3)C(=O)C2C1 (stereo not given)	.	.	.	.	.	.
Oc1ccc(-c2nccc(-c3cccs3)n2)cc1	.	68	.	.	.	.
O=[N+]([O-])c1cccc(/C=N/Nc2nccnc2Cl)c1	.	.	.	.	.	60
NC(=O)c1ccc(Cc2ncc(C(F)(F)F)cc2Cl)s1	.	.	.	.	.	.
CNC(=O)NC(=O)CSc1ncc(C(F)(F)F)cc1Cl	.	.	.	.	.	.
O=C1CCCCCC1C1(O)C(=O)Nc2ccc(Br)cc21 (stereo not given)	.	.	.	.	.	52
COC(=O)c1cc2sc(Cl)cc2n1CC(=O)Nc1ccc(OC)c(OC)c1OC	/	.	.	/	.	.
c1ccc2cc(-c3cc4ccccn4c3)ccc2c1	.	.	.	.	.	.
COc1cc(CNCc2ccco2)ccc1OCc1ccccc1	.	.	.	.	.	52.3
CC(=O)c1c(C)nc(-c2ccc(Cl)cc2)nc1NC(=O)C(C)C	.	94	.	.	.	62
O=C(COC(=O)c1cc[n+]([O-])cc1)NCC12CC3CC(CC(C3)C1)C2	.	.	.	.	.	.
Cc1cc(C(=O)N2CCN(CCc3ccccc3)CC2)no1	.	.	.	.	.	.
C=CCc1cc(/C=N\NC(=O)CSc2nnc(CCCc3ccc(OC)c(C)c3)o2)cc(OC)c1O	.	83	.	.	.	86
COc1ccccc1NC(=O)CN1CCN(CC(=O)Nc2ccc(OCc3ccccc3)cc2)CC1	.	79	.	.	.	87
CC(=O)Nc1ccc(C(=O)N2CCCC2)cc1	.	.	.	.	.	.
COc1ccccc1NC(=O)N(c1c(N)n(Cc2ccccc2)c(=O)[nH]c1=O)C1CCCC1	.	.	.	.	.	.
CC(C)CNC(=O)COC(=O)c1cc(Cl)cc(Cl)c1N	.	.	.	.	.	66
SMILES	sEH act	CYP2C9 inhib	CYP2C19 act	sEH inhibitor	CYP2C9 act	CYP2C19 inhib
CCOC(=O)C(C)S(=O)(=O)c1ccc(C(F)(F)F)cn1 (stereo not given)	.	.	.	.	.	53.8
COc1ccccc1CNC(=O)c1oc2ccc(S(=O)(=O)N3CCCC3)cc2c1C	.	73	.	.	.	.
COc1ccc(C)cc1-n1nnnc1SCC(=O)N1CCC(C(=O)Nc2nccs2)CC1	.	.	.	.	.	.
Cc1ccc(CNC(=O)c2ccc(CN3CCOCC3)cc2)cc1	/	.	.	/	.	.
COc1cc(NS(=O)(=O)c2cccc3nsnc23)c(C(=O)O)cc1OC	.	.	.	.	.	.
O=C(Nc1ccc(O)c(-c2nc3ccccc3o2)c1)C1(c2ccccc2)CCCC1	.	87	.	.	.	.
CCOC(=O)C1C(=O)CC(C)(O)C(C(=O)OCC)C1c1cccc(OC(F)(F)C(F)F)c1 (stereo not given)	/	89.8	.	/	.	85.9
COc1ccc(OC)c(CCNC(=O)C2CCN(c3nnc(-n4cccc4)s3)CC2)c1	.	65	.	.	.	93
CCSc1nnc(NC(=O)c2csc3c2CCC(C)C3)s1 (stereo not given)	.	81.6	.	.	.	.
CCOc1cc(S(=O)(=O)NCCc2ccccc2C)c(OCC)cc1-n1cnnn1	.	89	.	.	.	84
Cc1cc(SCCC(=O)O)nc2ccccc12	.	.	.	.	.	.
O=C(NCCCN1CCOCC1)c1cc(-c2ccccc2)on1	.	.	.	.	.	.
COc1ccc(NC(=O)CSc2nc3ncccc3[nH]2)cc1OC	.	.	.	.	.	.
COC(=O)c1ccccc1CON1C(=O)C(C)(C)N(OCc2ccccc2C(=O)OC)C(=O)C1(C)C	.	.	.	.	.	.
CC1CCCC(NC(=O)Nc2cccs2)C1C (stereo not given)	.	.	.	80.5	.	.
CSc1nc2ccc(S(=O)(=O)N3CCCC3)cc2s1	.	52.8	.	.	.	99.4
CC(=O)C1=C(C)NC(SCC(=O)c2ccccc2)=C(C#N)C1c1ccco1 (stereo not given)	.	93	.	.	.	99
COc1ccc(NS(=O)(=O)c2ccc(NC(=S)NC(=O)C(C)C)cc2)cc1	.	64.5	.	.	.	79.1
COc1ccc(OC)c(NC(=O)NCc2ccc(F)cc2)c1	.	.	.	.	.	99
O=C(Cn1nc(-c2ccc(N3CCOCC3)c([N+](=O)[O-])c2)c2ccccc2c1=O)N1CCCCC1	.	.	.	.	.	.
CCOc1ncccc1C(=O)OCc1nnc(-c2ccccc2)o1	/	.	.	/	.	84.0
Clc1ccc(C2CC(c3ccco3)n3ncnc3N2)cc1Cl (stereo not given)	.	/	/	.	/	/
Cc1nn(C/C(C#N)=N\O)c(C)[n+]1N	.	.	.	.	.	.
O=C(c1cccs1)N(Cc1ccco1)c1nc(-c2ccc(F)cc2)cs1	.	/	/	.	/	/
COc1cc(OC)cc(-c2nnc(SCC(=O)N(Cc3ccccc3)C(C)(C)C)o2)c1	/	.	.	/	.	78
CCC(C)NC(=O)CN(c1ccc(OC)cc1)S(=O)(=O)c1ccc(NC(C)=O)cc1 (stereo not given)	/	57	.	/	.	.
COc1cc2[nH]c(=O)n(CCC(=O)N3CCN(c4cccc(C)c4C)CC3)c(=O)c2cc1OC	/	.	.	/	.	.
CS(=O)(=O)N(CC(=O)NC1CCCC1)c1cccc(F)c1	.	.	.	.	.	.
CN(Cc1cc2ccccc2[nH]c1=O)S(=O)(=O)c1ccccc1	.	.	.	.	.	78.7
